Results as given in the OligoGym collection.
Note: reference of the scale not given here.

What follows are sequences tested against C1orf106 (assay: pooled miR-30 sensor sort-seq; sequence = guide strand). Conditions: shRNA.
For TCTAGCAAGACAATACACCACC, the sensor-assay potency score (higher = more potent) was -0.714. With TAAAACATAATCATATCACAGG the sensor-assay potency score (higher = more potent) was -0.615. For TTCAGGTACAAAGACTTGCACA, the sensor-assay potency score (higher = more potent) was -0.854. With TTGAGCTCCTCGGACACGGCGG the sensor-assay potency score (higher = more potent) was -0.833. For TTCTCCTCCAGGCACAGCCGAC, the sensor-assay potency score (higher = more potent) was -1.78. TAGCTGAGGACACAGCCACTTG showed a sensor-assay potency score (higher = more potent) of -1.67. TTGTAAGCCGCTCCGATCCTGC showed a sensor-assay potency score (higher = more potent) of -0.983. TAGAACCAGAGCACAGAGCGTT gave a sensor-assay potency score (higher = more potent) of -0.706. TAAGCCGCTCCGATCCTGCGGC showed a sensor-assay potency score (higher = more potent) of -0.585.

What follows are sequences tested against C1orf109 in the same assay as above. Conditions: shRNA.
TTTCTCTTCAGGTACGACTTTC showed a sensor-assay potency score (higher = more potent) of -0.727. In the case of TTTTTAAAAAAAGACAACCTAA, the sensor-assay potency score (higher = more potent) is reported as -0.867. In the case of ATCTTGTACAAGATCCTGGTGT, the sensor-assay potency score (higher = more potent) is reported as -0.231. In the case of TGACAAAAGACACAAAACCAGG, the sensor-assay potency score (higher = more potent) is reported as -1.47. Sequence TAAATAGACACTGAAAAGGTAT has a sensor-assay potency score (higher = more potent) of -0.303. TTGAAAAATATCTATACCCTTT gave a sensor-assay potency score (higher = more potent) of -0.465. Sequence TAGATGAAGGCAGCAGACCTTG has a sensor-assay potency score (higher = more potent) of -1.04. With TATCTTGTACAAGATCCTGGTG the sensor-assay potency score (higher = more potent) was -0.3. In the case of TTCTTTAGAAACATCAGGGTTC, the sensor-assay potency score (higher = more potent) is reported as 0.139. Sequence TTATTAATAATAGTTATCTGGT has a sensor-assay potency score (higher = more potent) of 0.0251. TATGTATCGATGATAGCACGTT showed a sensor-assay potency score (higher = more potent) of 0.283. Work on TTTAGGTCCACAATAGAGGAAA yielded a sensor-assay potency score (higher = more potent) of -1.1.

These sequences were tested against C1orf114 in the same assay as above. Conditions: shRNA.
For TTCTTTCATCTGCTCTTCGTGC, the sensor-assay potency score (higher = more potent) was -0.834. In the case of TTCTTGTCCAAAATCATTGGAA, the sensor-assay potency score (higher = more potent) is reported as -0.446. For TTCTAGTGGAGGAACTTCCAAA, the sensor-assay potency score (higher = more potent) was -0.899. TTCTTGATTCTGTAGAAGCTTG gave a sensor-assay potency score (higher = more potent) of -0.732. TAGTAGTGTCTTCTAGTGGAGG was tested, and the sensor-assay potency score (higher = more potent) was -0.965. TTAGCTTCTAGTCGGAGCTGTC gave a sensor-assay potency score (higher = more potent) of -0.331. With TTTTCTTTTGCAACCACGCTTT the sensor-assay potency score (higher = more potent) was -0.00106. With TTCTCCATAATATATCTCCTTA the sensor-assay potency score (higher = more potent) was -0.58. TTGGTTAATATTCTCTTCCTTC was tested, and the sensor-assay potency score (higher = more potent) was -0.217. TTTTCCATCTCTCTCTACCAGT gave a sensor-assay potency score (higher = more potent) of -0.549. In the case of TACTATGTCATTCTCTCTCTTT, the sensor-assay potency score (higher = more potent) is reported as -0.145. TTTGTAGTTCTTTCTGTCGAGG showed a sensor-assay potency score (higher = more potent) of -0.841.

What follows are sequences tested against C1orf115 in the same assay as above. Conditions: shRNA.
TACTTCTTCAGCTTCCTCCGGT was tested, and the sensor-assay potency score (higher = more potent) was 0.808. In the case of TCGTCCGCCGCGCTCGTCCCGC, the sensor-assay potency score (higher = more potent) is reported as -1.58. TCTAGTAACATCCTCTTCCTCC showed a sensor-assay potency score (higher = more potent) of 0.254. For TTCTCTTCCAAATATGCTGTGT, the sensor-assay potency score (higher = more potent) was -0.325. For TTCTGCTGCACACCCACACTGC, the sensor-assay potency score (higher = more potent) was -0.976. For TTGCAGGCCGATGACCACGTAG, the sensor-assay potency score (higher = more potent) was -1.3. Work on TTCAAGTCTGAGATGCTCCAGG yielded a sensor-assay potency score (higher = more potent) of 0.617.
